Screening data (PubChem)
Pol eta inh – qHTS for Inhibitors of Polymerase Eta | DNA polymerase eta (Homo sapiens), Q9Y253 | recombinant Pol eta, fluorescent DNA replication assay | Potency, µM (top dose mostly 114 µM), inactives show top-dose activity change, negative = inhibition, hits mostly inhibitors | 390,000 tested, 1.2% active | AID 588591, 2011; also: % is scaled to controls: 0 for no effect and ±100 for the full control effect
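Fluorescent replication assay: 50 nM final substrate added after a 15 min room-temperature compound preincubation with 10 nM enzyme. Signal taken at 0 min and again at 10 min.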
Pol beta inh – qHTS Assay for Inhibitors of DNA Polymerase Beta; P06746; Pol beta primer extension/strand displacement, fluorescence kinetic; Potency, µM (top dose mostly 114 µM), for the others: top-dose activity change, negative = inhibition, actives largely listed as inhibitors; 340,000 tested, 1.3% active; AID 485314, 2010; also: % is scaled to controls: 0 for no effect and ±100 for the full control effect
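Values derive from four-parameter Hill fits of normalized kinetic data: reads at 0 and 10 min following addition of 50 nM substrate to 10 nM Pol beta preincubated 15 min with compound.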
FEN1 inhibitor – qHTS Assay for the Inhibitors of Human Flap endonuclease 1 (FEN1). P39748. Recombinant FEN1 flap cleavage, fluorescence, 15 min. Potency, µM (titrated, usually from 114 µM), inactives show at the highest dose activity change, negative = inhibition, usual class: inhibitors. 390,000 tested, 0.35% active. AID 588795, 2011; also: % is scaled to controls: 0 for no effect and ±100 for the full control effect; nearly all actives have a fitted effect of over 65% in size
Target sequence (P39748 whole entry, looked up): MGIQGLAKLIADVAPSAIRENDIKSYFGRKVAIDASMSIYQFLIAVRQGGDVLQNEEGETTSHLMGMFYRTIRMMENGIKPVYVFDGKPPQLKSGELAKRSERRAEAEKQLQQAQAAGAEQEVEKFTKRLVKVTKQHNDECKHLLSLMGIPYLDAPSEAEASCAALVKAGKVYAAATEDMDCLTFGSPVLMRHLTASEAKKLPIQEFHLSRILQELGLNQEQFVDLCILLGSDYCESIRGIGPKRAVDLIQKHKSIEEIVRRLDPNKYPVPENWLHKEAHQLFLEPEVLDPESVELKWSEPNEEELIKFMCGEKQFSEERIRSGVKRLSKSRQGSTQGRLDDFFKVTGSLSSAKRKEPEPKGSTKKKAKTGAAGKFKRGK
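Enzyme 10 nM, 15 min RT preincubation with compound; start with substrate 50 nM final; reads at 0 and 15 min; qHTS titration, four-parameter Hill fit.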
POLK inh – qHTS for Inhibitors of Polymerase Kappa. DNA polymerase kappa (Homo sapiens), Q9UBT6. purified Pol kappa, fluorescent DNA synthesis assay, 10 min. Potency, µM (series often up to 107 µM), for the others: at the top dose activity, negative = inhibition, most hits filed as inhibitors. 400,000 tested, 0.53% active. AID 588579, 2011; also: % is scaled to controls: 0 for no effect and ±100 for the full control effect
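First, compounds were pin-transferred onto 10 nM Pol kappa. After 15 min at room temperature, substrate was added to 50 nM final. Fluorescence was then measured kinetically at 0 and 10 min.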
PGK inhibitor – qHTS Assay to Find Inhibitors of Phosphoglycerate Kinase; Phosphoglycerate kinase, glycosomal (Trypanosoma brucei brucei), P07378; PGK/GAPDH coupled, Kinase-Glo luminescence, 60 min; Potency, µM (doses to about 57.5 µM), for inactives: top-dose activity change, negative = inhibition, most hits filed as inhibitors; 380,000 tested, 0.043% active; AID 602233, 2012; also: % is scaled to controls: 0 for no effect and ±100 for the full control effect; nearly all actives have a fitted effect of over 60% in size
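Luminescent ATP detection (Kinase-Glo Plus) follows a 60-minute room-temperature incubation, with wells lacking PGK as controls. Buffer: 100 mM TEA (pH 7.6), 5 mM MgCl2, 0.01% Tween-20. Coupling enzyme GAPDH (100 nM final) supplies unstable 1,3-BPG in-well.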
POLI inh – qHTS for Inhibitors of Polymerase Iota; DNA polymerase iota (Homo sapiens), Q9UNA4; Pol iota fluorescent replication assay, 10 min; Potency, µM (series often up to 115 µM), for the others: at the highest dose activity, negative = inhibition, actives largely listed as inhibitors; 390,000 tested, 1% active
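Fluorescent replication assay read twice, at 0 min and 10 min after adding 50 nM (final) substrate. Enzyme (10 nM) and compounds were first incubated 15 min at room temperature; enzyme-free buffer wells were negative controls.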
An asterisk follows results filed as active; [ ] = dose if it differs, or a comment. Hits are enriched below; roughly 2.4% of the tested compounds scored in any of these assays. Calls follow the shape of the dose curve; as a rule, active = well fitted curve in the direction sought with a large enough effect; inconclusive = small, poorly fitted or top-dose-only effect, or another doubt; inactive = no such curve, though single readings can be large; an effect the other way counts as inactive or inconclusive. Potency is read from the fitted curve at half-maximal effect.

For Cc1cc(Br)ccc1NC(=O)CSc1c2c(nc3ccccc13)CCC2 the results were Pol eta inh 19.7%, Pol beta inh inconclusive, FEN1 inhibitor -0.1%, POLK inh -6.2%, PGK inhibitor inactive and POLI inh -7.6%.
O=C(NCCN1CCOCC1)/C(=C/c1ccc(Cl)cc1)NC(=O)c1ccccc1 was read as Pol eta inh -8.5%, Pol beta inh 33.1%, FEN1 inhibitor 13.1%, POLK inh -7.5%, PGK inhibitor 6.8% and POLI inh 47.5%.
`O=C(CNC(=O)c1ccc(-c2ccccc2)cc1)OCc1ccc(Br)cc1` gave Pol eta inh 22.4µM*, Pol beta inh 0.7%, FEN1 inhibitor 3.6%, POLK inh -2.4%, PGK inhibitor inconclusive and POLI inh 109.9%.
For COc1cc(OC)c2ccc(=O)oc2c1C(CC(=O)N1CCCC(C)C1)c1ccc2c(c1)OCO2 (configuration not stated) the results were Pol eta inh 39.8µM*, Pol beta inh 39.8µM*, FEN1 inhibitor 5.2%, POLK inh inconclusive, PGK inhibitor -17.3% and POLI inh inconclusive.
Screening COc1ccc(F)cc1S(=O)(=O)NCC(c1ccco1)S(=O)(=O)c1ccc(F)cc1 (configuration not stated) returned Pol eta inh -12.3%, Pol beta inh 6.0%, FEN1 inhibitor 3.1%, POLK inh -9.6%[60.1 µM], PGK inhibitor 0.7% and POLI inh 14.5%.
CCCCSc1nc(O)c(C2OC(=O)c3c2ccc(OC)c3OC)c(=O)n1C (configuration not stated) was read as Pol eta inh -2.4%, Pol beta inh 40.4%, FEN1 inhibitor 11.2%, POLK inh 3.0%, PGK inhibitor inactive and POLI inh inconclusive.
Screening Cc1sc(-n2c(C)cc(C=O)c2C)c(C(=O)O)c1C returned Pol eta inh 50.1µM*, Pol beta inh inconclusive, FEN1 inhibitor 4.8%, POLK inh -24.8%, PGK inhibitor -2.9% and POLI inh 35.5µM*.
CC(/C=C1\SC(=S)N(NS(=O)(=O)c2ccccc2)C1=O)=C\c1ccccc1 was read as Pol eta inh 79.4µM*, Pol beta inh -38.5%, FEN1 inhibitor -21.8%, POLK inh -4.5%, PGK inhibitor -6.4% and POLI inh inconclusive.
O=C(Nc1ccc(OCc2cc(=O)n3c4c(sc3n2)CCCC4)cc1)c1cccc(F)c1 was read as Pol eta inh -1.4%, Pol beta inh -9.7%, FEN1 inhibitor -2.6%, POLK inh -18.1%, PGK inhibitor 0.3% and POLI inh 0.3%.
CCC(CC)c1nnc(NC(=O)Cc2cccs2)s1 was read as Pol eta inh 79.4µM*, Pol beta inh inconclusive, FEN1 inhibitor 16.2%, POLK inh -17.9%, PGK inhibitor 7.0% and POLI inh -15.5%.
Screening COc1ccccc1NC(=O)CSc1ncc2c(n1)-c1ccccc1N(Cc1ccccc1C)S2(=O)=O returned Pol eta inh -10.8%, Pol beta inh 3.4%, FEN1 inhibitor -10.7%, POLK inh -6.9%, PGK inhibitor -10.6% and POLI inh -3.9%.
`O=C(COc1ccc(/C=N/NC(=O)c2cccnc2)cc1)Nc1ccccc1` gave Pol eta inh inconclusive, Pol beta inh 31.6µM*, FEN1 inhibitor 1.1%, POLK inh -1.3%, PGK inhibitor -9.4% and POLI inh 49.3%.
`COc1cccc(Cn2c(=O)c(CCc3ccccc3)nc3cnc(OC)nc32)c1` gave POLK inh -12.8%[60.1 µM].
`Cc1ccc2nc(-c3ccc(N=Nc4cc(S(=O)(=O)O)c5ccccc5c4O)cc3)sc2c1S(=O)(=O)O` gave FEN1 inhibitor 7.08µM*, POLK inh 20µM* and POLI inh 25.1µM*.
`CN1CC2(Cc3cc([N+](=O)[O-])ccc31)C(=O)OC(C)(C)OC2=O` gave FEN1 inhibitor -5.2%, POLK inh -5.5% and POLI inh 9.6%.
Screening O=C1c2c(O)cc(O)cc2O[C@@]12c1c(cc(O)c3c1O[C@H](c1ccc(O)cc1)[C@@H](O)C3)O[C@@H]2c1ccc(O)cc1 returned Pol eta inh -19.3%, Pol beta inh -10.7%, FEN1 inhibitor 50.1µM*, POLK inh inconclusive, PGK inhibitor -4.5% and POLI inh inconclusive.
CCOC(=O)Cn1c(CCC(=O)O)ccc1-c1ccc(F)cc1 was read as Pol eta inh -1.3%, Pol beta inh 2.2%, FEN1 inhibitor -8.3%, POLK inh -5.9%, PGK inhibitor -1.3% and POLI inh -27.9%.
O=C(N/N=C/c1c(-c2ccccc2)[nH]c2ccccc12)c1cccnc1 was read as Pol eta inh -13.3%, Pol beta inh inconclusive, FEN1 inhibitor inconclusive, POLK inh -22.6%, PGK inhibitor -4.5% and POLI inh -25.9%.
`O=C(/C=C/c1ccco1)N1CCC(Cc2ccccc2)CC1` gave Pol eta inh inconclusive, Pol beta inh inconclusive, FEN1 inhibitor -7.9%, POLK inh inconclusive, PGK inhibitor -10.0% and POLI inh 39.8µM*.
`N#Cc1c(N)n(-c2ccc(O)cc2)c2nc3ccccc3nc12` gave Pol eta inh -0.3%, Pol beta inh -18.9%, FEN1 inhibitor -3.6%, POLK inh -3.7%, PGK inhibitor -4.7% and POLI inh 18.2%.
`O=C(COC(=O)C1(c2ccc(F)cc2)CCCC1)NCc1ccco1` gave Pol eta inh -18.3%, Pol beta inh 39.8µM*, FEN1 inhibitor -5.7%, POLK inh -14.9%, PGK inhibitor inactive and POLI inh 28.0%.
COC(=O)/C=C\c1cc(O)ccc1O was read as POLK inh -11.1%[19.4 µM].
For COc1ccc(-n2c(=O)c3c4c(sc3n(Cc3cc(=O)n5c(C)cccc5n3)c2=O)CCC4)c(OC)c1 the results were Pol eta inh inconclusive, Pol beta inh -20.3%, FEN1 inhibitor -7.0%, POLK inh -11.1%, PGK inhibitor -5.0% and POLI inh 79.4µM*.
